Bioassay records from PubChem BioAssay.
CYP2C9 inhib = blockers of cytochrome P450 2C9 activity – biochemical, luminescence, ADME assay, primary screen; P11712; CYP2C9 Supersomes, luciferin-H conversion; inhibition, % at 5 µM; hit rate 20% among 96,000;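 active = blocking of liver enzyme CYP2C9 beyond about 50% at 5 µM, limit read from the data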
CYP2C19 activ = human CYP2C19 activators, primary screen, biochemical, luminescence. Cytochrome P450 2C19 (Homo sapiens), P33261. recombinant CYP2C19, luciferin-H EGE luminescence; active compounds read high; 0 = fully inhibited enzyme, 1 = untreated enzyme. activation factor at 5 µM. 96,000 tested, under 10 active. AID 1025, 2008;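 active = activation factor of at least 2 at 5 µM in the primary screen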;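 note: 0 = wells with 2.5 mM tranylcypromine and 1 = vehicle-only wells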
Target sequence (P33261 whole entry, looked up): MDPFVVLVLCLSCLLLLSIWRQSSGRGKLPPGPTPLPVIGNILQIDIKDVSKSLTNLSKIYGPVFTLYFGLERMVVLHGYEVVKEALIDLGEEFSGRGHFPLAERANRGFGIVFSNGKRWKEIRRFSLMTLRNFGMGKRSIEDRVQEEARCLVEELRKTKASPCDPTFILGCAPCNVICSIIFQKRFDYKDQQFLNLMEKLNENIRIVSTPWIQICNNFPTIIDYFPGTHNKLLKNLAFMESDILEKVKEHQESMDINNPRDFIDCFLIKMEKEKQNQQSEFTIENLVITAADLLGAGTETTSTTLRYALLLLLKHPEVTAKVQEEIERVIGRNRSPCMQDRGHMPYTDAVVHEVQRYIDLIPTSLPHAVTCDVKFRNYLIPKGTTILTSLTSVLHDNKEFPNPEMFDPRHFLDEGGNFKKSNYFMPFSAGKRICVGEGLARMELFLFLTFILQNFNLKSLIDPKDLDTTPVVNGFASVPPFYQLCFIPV
PostGolgi ctrl = growth inhibition of yeast control strain, primary screen, counter-screen for post-Golgi transport modulator project; AID 738, 2007; efflux-deficient yeast background strain, growth absorbance A615, 16 h; inhibition, % at 10 µM; hit rate 5% among 98,000
CYP2C19 inh = blockers of cytochrome P450 2C19 activity – biochemical, luminescence, ADME assay, primary screen | P33261 | CYP2C19 Supersomes, luciferin-H EGE luminescence, 30 min | inhibition, % at 5 µM | hit rate 21% among 96,000;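 active = CYP2C19 inhibition above a set limit at 5 µM in the primary screen, cut at about 50% in these data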;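 note: plate controls were negative control wells for no effect and 2.5 mM tranylcypromine positive control for full effect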
CYP2C9 activ = human CYP2C9 activators, primary screen, biochemical, luminescence; Cytochrome P450 2C9 (Homo sapiens), P11712; recombinant CYP2C9, luciferin-H conversion; active compounds read high; factor 1 = untreated enzyme, 0 = blocked; activation factor at 5 µM; hit rate 1.4% among 96,000;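 active = activation factor of 2 or more for CYP2C9 at a 5 µM dose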;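 note: 0 = sulfaphenazole-blocked wells and 1 = vehicle-only wells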
PostGolgi yeast = phenotypic screen on post-Golgi transport, primary screen. post-Golgi transport phenotypic cell assay. inhibition, % at 10 µM. hit rate 0.9% among 98,000. AID 739, 2007;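 note: yeast cells grown in 1536-well plates; yeast grown about 18 h at 30C before absorbance read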
Active calls of the source: *; / = not tested or not shown. Most compounds without a hit are left out; they make up all but 32% or so of the library. Cut-off read from the data, not from the text of the source, unless noted: active = inhibition above about 30%; inactive = the rest.

SMILES | CYP2C9 inhib | CYP2C19 activ | PostGolgi ctrl | CYP2C19 inh | CYP2C9 activ | PostGolgi yeast
CC(C)[C@H](NC(=O)OC(C)(C)C)c1nnc(SCC(=O)Nc2ccc(Br)cc2)o1 | 70* | 0.5 | 4 | 49 | 0.3 | -1
O=C1CCCc2ccccc2N1Cc1ccc(Cl)cc1Cl | 87* | 0.1 | 31* | 94* | 0.1 | 7
CC(C)NS(=O)(=O)c1ccc(OCC(=O)Nc2ccc3c(c2)OCO3)c(Cl)c1 | 14 | 0.9 | 7 | 13 | 0.9 | 1
O=C(CSc1nccc(=O)[nH]1)Nc1ccc(F)c(Cl)c1 | 22 | 1 | 8 | -1 | 0.8 | -6
O=C(Nc1nc(COc2ccccc2)cs1)C12CC3CC(CC(C3)C1)C2 | 96* | 0.4 | 37* | 56* | 0 | 1
O=C(Cc1ccccc1)NNC(=O)c1cccs1 | 0 | 0.7 | 1 | 30 | 1 | -4
CC(=C/c1ccccc1)/C=N/n1cnnc1 | 14 | 0.1 | 7 | 94* | 0.9 | 12
O=C(C1CCCN1C(=O)c1cccs1)N1CCN(Cc2ccc3c(c2)OCO3)CC1 (stereo unspecified) | / | / | 4 | / | / | 0
O=C(CCl)Nc1cccc(-c2cnc3ccccc3n2)c1 | -31 | 0.2 | 6 | 80* | 1.3 | 25
CC(C)NC(=O)c1ccc2c(c1)S(=O)(=O)c1ccccc1C2=O | 14 | 1 | 3 | 5 | 0.9 | 1
Cc1ccc(OCc2ccc(C(=O)Nc3nc4ccccc4n3Cc3ccccc3)o2)c([N+](=O)[O-])c1 | 63* | 0.8 | 10 | 21 | 0.4 | 2
Cc1[nH]c2ccccc2c1CCO | -23 | 0.9 | 27 | 12 | 1.2 | 0
c1ccc(Cn2nnc3c(N4CCCCCC4)ncnc32)cc1 | 71* | 0.6 | 14 | 36 | 0.3 | 5
CCn1c(SCC(=O)O)nnc1C1CCCCC1 | 9 | 0.9 | 31* | 5 | 0.9 | 12
C=CCNC(=O)CCCc1ccccc1 | 4 | 0.3 | 3 | 67* | 1 | 10
CCOC(=O)C1Cc2c([nH]c3ccccc23)CN1 (stereo unspecified) | 3 | 0.4 | 1 | 56* | 1 | 0
O=C1CCC(c2ccccc2)N1C(=O)c1cccnc1 (stereo unspecified) | / | / | -3 | / | / | -1
CCOC(=O)c1c(NC(=O)C2CCN(S(=O)(=O)c3cccs3)CC2)sc(C)c1C | 35 | 0.6 | 12 | 39 | 0.7 | 8
COC(=O)Cc1cc(=O)[nH]c(/N=C(\N)Nc2ccc(C)cc2)n1 | 9 | 1.1 | -3 | -12 | 0.9 | 0
CCC(C)NC(=O)C1CCCN(C(=O)Nc2ccc(F)cc2)C1 (stereo unspecified) | 1 | 0.8 | 1 | 16 | 1 | 0
COc1cc(NC(=O)C2CC(=O)NC3=C2C(=O)CCC3)cc(OC)c1 (stereo unspecified) | 16 | 1 | 2 | -4 | 0.8 | -10
COc1ccc(C(=O)Nc2oc(-c3ccccc3)c(-c3ccccc3)c2C#N)cc1OC | 74* | 0.8 | 18 | 24 | 0.3 | 15
O=C1CCCN1CCCNc1ccc(S(=O)(=O)N2CCCCC2)cn1 | -23 | 1.2 | 16 | -16 | 1.2 | -5
CC(=O)c1ccc(NC(=O)C2CC(=O)N(Cc3ccccc3)C2)cc1 (stereo unspecified) | 36 | 0.7 | 2 | 34 | 0.6 | -6
CCCCCn1c(C(C)NC(=O)CCC)nc2ccccc21 (stereo unspecified) | 9 | 1 | 3 | -1 | 0.9 | 7
SMILES | CYP2C9 inhib | CYP2C19 activ | PostGolgi ctrl | CYP2C19 inh | CYP2C9 activ | PostGolgi yeast
CCOc1cc(/C=N/NC(=O)Cn2nc([N+](=O)[O-])cc2C)cc(Br)c1OCc1ccccc1C | 70* | 0.5 | 2 | 47 | 0.3 | 10
CCOC(=O)N1CCN(S(=O)(=O)c2cc(C)c(C)cc2C)CC1 | / | / | 11 | / | / | 4
COc1ccc(OCC(=O)N2CCN(C(=O)c3ccccc3)CC2)cc1 | -23 | 1.2 | 9 | -20 | 1.2 | 2
C=CCn1c(=O)c2c(nc3n2CCN3c2cccc(Cl)c2C)n(C)c1=O | 45 | 0.9 | 10 | 8 | 0.5 | 1
O=S(=O)(NC1CC1)c1ccc(S(=O)(=O)N(Cc2ccccn2)C2CCCC2)cc1 | 71* | 0.4 | 5 | 62* | 0.3 | 2
Cc1ccc(C2C(C#N)=C(N)Oc3c2c(=O)n(C)c(=O)n3C)cc1 (stereo unspecified) | 56* | 0.8 | 5 | 17 | 0.4 | -1
Cc1ccc(C2C(/C=C3/SC(=S)NC3=O)=C(c3cccs3)Oc3ccccc32)cc1 (stereo unspecified) | 68* | 1 | 21 | 1 | 0.3 | -3
COc1ccccc1NC(=O)CN1C(=O)CCS(=O)(=O)c2ccccc21 | / | / | 11 | / | / | 4
CCOP(=O)(c1c(F)c(F)c(F)c(F)c1F)C1(O)CCCCC1 (stereo unspecified) | -14 | 1 | 3 | -5 | 1.1 | 3
CCOC(=O)c1ccc(N2C(=O)c3n[nH]c(C)c3C2c2ccccn2)cc1 (stereo unspecified) | 69* | 0.6 | 13 | 42 | 0.3 | -4
CCc1nnc(NC(=O)Cn2c(=O)oc3ccccc32)s1 | 73* | 0.4 | 0 | 64* | 0.3 | 0
Cc1ccc(-n2c(CNc3ccc(F)cc3)nnc2SCC(N)=O)cc1 | 15 | 0.9 | 10 | 10 | 0.9 | -1
CC(C)(C)NC(=O)CC(c1ccccc1)c1ccccc1O (stereo unspecified) | 96* | 0.1 | 4 | 90* | 0 | 4
CC(C)N(C(=O)CSc1nnc(-c2cc3ccccc3cc2O)n1Cc1ccco1)C(C)C | 62* | 0.6 | 14 | 37 | 0.4 | -3
COC(=O)c1cn(Nc2ncc(C(F)(F)F)cc2Cl)c(=O)c2ccccc12 | 35 | 0.5 | 40* | 52* | 0.7 | -5
Cc1cc(F)ccc1S(=O)(=O)Nc1c(C)n(C)n(-c2ccccc2)c1=O | 50* | 0.1 | 12 | 91* | 0.5 | -9
Cc1ccc(-c2nn3c(C)nnc3s2)cc1NCc1c(F)cccc1Cl | 74* | 0.3 | 23 | 68* | 0.3 | 33*
Cc1ccc(Nc2nc(N)nc(CSc3nnnn3-c3ccccc3)n2)cc1 | -18 | 1.1 | 15 | -6 | 1.2 | 12
CCC(=O)Nc1cccc(-c2cnc3ccccc3n2)c1 | -15 | 0.5 | 1 | 51* | 1.1 | -1
Cc1cc2n(n1)C(c1ccccc1)Nc1ccccc1-2 (stereo unspecified) | 24 | 0.6 | 18 | 39 | 0.8 | -5
CC(C)(C)c1ccc(OCCON2C(=O)CCC2=O)c(Cl)c1 | 8 | 0.8 | 33* | 17 | 0.9 | -2
O=c1nc(-c2ccccc2)cn[nH]1 | -14 | 1.1 | 0 | -12 | 1.1 | 2
CC(C)n1c(SCC(N)=O)nc2c1c(=O)n(C)c(=O)n2C | -6 | 1 | 10 | -4 | 1.1 | 2
